From PubChem BioAssay
FLuc inh = Firefly luciferase inhibition profiling of diverse chemical library using quantitative high-throughput screening | purified P. pyralis luciferase, luminescence, biochemical | Potency, µM (doses to about 115 µM), hits mostly inhibitors | 76,000 compounds, 2.5% hits | AID 1347043, 2019; further: nearly all actives have a fitted effect of over 65% in size
Target sequence (P08659 whole entry, looked up): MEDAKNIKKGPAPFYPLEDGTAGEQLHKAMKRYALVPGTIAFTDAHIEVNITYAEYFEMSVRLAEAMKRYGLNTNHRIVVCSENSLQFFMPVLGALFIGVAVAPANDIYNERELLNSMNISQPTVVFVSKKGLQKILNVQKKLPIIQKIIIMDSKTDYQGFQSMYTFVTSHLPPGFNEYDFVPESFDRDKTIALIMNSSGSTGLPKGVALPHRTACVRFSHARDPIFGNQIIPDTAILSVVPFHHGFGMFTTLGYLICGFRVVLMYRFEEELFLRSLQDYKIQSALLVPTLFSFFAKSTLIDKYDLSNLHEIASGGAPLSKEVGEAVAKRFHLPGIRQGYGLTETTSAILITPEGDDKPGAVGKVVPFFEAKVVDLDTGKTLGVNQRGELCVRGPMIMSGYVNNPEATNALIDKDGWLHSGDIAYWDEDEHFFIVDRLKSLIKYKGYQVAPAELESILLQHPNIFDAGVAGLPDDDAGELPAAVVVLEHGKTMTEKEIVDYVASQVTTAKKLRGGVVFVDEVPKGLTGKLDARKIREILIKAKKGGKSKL
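Purified P. pyralis luciferase (10nM final) in 50mM Tris acetate pH 7.5, 10mM Mg acetate, 0.01% Tween-20, 0.05% BSA with 10uM D-luciferin and 10uM ATP. Compounds titrated qHTS. Luminescence imaged on CCD.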
HEK cytotox = Cytotoxic Profiling in HEK 293 Cell Line of Diverse Libraries Using Quantitative High-Throughput Screening; 94,000 compounds, 6.6% hits; HEK 293 viability, ATP luminescence (CellTiter-Glo), 48-72 h; Potency, µM (doses to about 115 µM), without a hit: at the top dose activity change, negative = cytotoxicity, most hits filed as inhibitors; AID 1345083, 2018; further: nearly all actives have a fitted effect of over 60% in size
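CellTiter-Glo luminescence (cellular ATP) was read after 48 or 72 hr of compound exposure at 37 degree Celsius. Cells were HEK 293 plated at 250 cells/well.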
NPR1 antag = Natriuretic polypeptide receptor (hNpr1) antagonism - Primary qHTS. 76,000 compounds, 1.6% hits. Atrial natriuretic peptide receptor 1 (Homo sapiens), P16066. HEK293 hNpr1 GloSensor cGMP, ANP-stimulated luminescence. Potency, µM (doses to about 46.3 µM), for inactives: at the highest dose activity change, negative = inhibition, usual class: inhibitors; calls by dose curve; further: nearly all actives have a fitted effect of over 60% in size
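Compound pre-incubated 30 min at room temperature on GloSensor-loaded HEK293 cells stably carrying hNpr1 and the pGS-40F cGMP biosensor. Stimulation uses hNppA at 0.1 nM final; luminescence is taken at baseline and 20 min post-agonist.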
3T3 cytotox = Cytotoxic Profiling in NIH 3T3 Cell Line of Diverse Libraries Using Quantitative High-Throughput Screening; NIH 3T3 viability, CellTiter-Glo ATP luminescence, 48-72 h; Potency, µM (top dose mostly 96.7 µM), for the others: top-dose activity change, negative = cytotoxicity, most hits filed as inhibitors; 94,000 compounds, 4.3% hits; AID 1345082, 2018; further: nearly all actives have a fitted effect of over 55% in size
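NIH 3T3 cells at 400 cells/well received 23 nL of compound by pintool and were incubated 48 or 72 h at 37 °C. Viability was read as ATP-coupled CellTiter-Glo luminescence.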
GPT2 inhibitor = Primary qHTS assay for inhibitors of Glutamate pyruvate transaminase 2 (GPT2); Alanine aminotransferase 2 (Homo sapiens), Q8TD30; Recombinant GPT2, coupled pyruvate oxidase/HRP Amplex Red fluorescence; Potency, µM (top dose mostly 57.7 µM), inactives show top-dose activity change, negative = inhibition, actives largely listed as inhibitors; 100,000 compounds, 0.25% hits; AID 1671188, 2021; further: nearly all actives have a fitted effect of over 60% in size
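Inhibition is scored from Amplex Red fluorescence generated when pyruvate oxidase and HRP act on pyruvate released by GPT2. Reactions contain 10ng/uL enzyme, 250uM a-KG and 2mM L-alanine and run 30 min at room temperature.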
Numbers without * were called inactive; i = inactive; ? = inconclusive; . = no result given; ! = not confirmed by another sample; [ ] = dose if it differs, or a comment. Sampled rows, rich in hits. Any-hit rate of the full collection: about 10%. Unless noted, the call rests on the fitted dose curve; in most records, active means well fitted curve in the direction sought with a large enough effect; inconclusive means small, poorly fitted or top-dose-only effect, or another doubt; inactive means no such curve, though single readings can be large; an effect the other way counts as inactive or inconclusive. On the % scale 0 is the no-effect control and ±100 the full control effect; potency means the concentration at half of the fitted maximal effect.

SMILES | FLuc inh | HEK cytotox | NPR1 antag | 3T3 cytotox | GPT2 inhibitor
CN1CCN(C(=O)c2cc3n(n2)CC(c2ccc(Br)cc2)OC3)CC1 (configuration not stated) | i | 39.8µM* | -11.4% | ? | 0.3%
CN(c1ccccc1)c1cc(=O)c2ccnc(-c3cncnc3)c2o1 | i | -1.0%[172 µM] | 7.2%[70.6 µM] | 79.4µM* | ?
CNC(=O)c1cc(C2CC2)nc2onc(C3CCCN3C(=O)c3cccc(OC)c3)c12 (configuration not stated) | . | -13.9% | . | -11.8% | .
N#CC1CCN(C(=O)c2nc(-c3cc(Cl)cc(Cl)c3)c3ccccn23)CC1 | i | 25.1µM* | -4.1% | ? | i
COc1cccc(-c2cc(C3CCN(C(=O)Nc4ccc(OC)cc4OC)CC3)[nH]n2)c1 | i | ? | -4.4% | ? | ?
CCCn1c(C)cnc1CCNC(=O)C1(c2ccc(OC)cc2)CC1 | . | -15.4% | . | -19.1% | i
Cn1ncc2c(C(=O)NCc3cccc(F)c3)cc(-c3ccc(C(F)(F)F)cc3)nc21 | . | 39.8µM* | . | -28.9% | .
COc1ccc(-c2cc3c(ccn3C)c(C(=O)NCCc3cnc[nH]3)n2)cn1 | i | ? | 3.4%[70.6 µM] | 25.1µM* | -6.6%[88.5 µM]
COc1cccc(-c2ccc(C(=O)N3CCC(NC(=O)c4ccccc4C)CC3)cc2)c1 | . | ? | . | 39.8µM* | -4.3%
O=C(NCCCn1ccnc1)c1ccc(C2CCCNC2)cc1 (configuration not stated) | i | 0.5% | 3.9% | i | i
CCN1c2cc(C(=O)Nc3ccc(Br)c(C)c3)ccc2C(=O)N2CCCC21 (configuration not stated) | i | ? | 0.0% | -19.9% | i
N#CC1CCN(C(=O)C2CCN(c3nccc(Nc4ccccc4F)n3)CC2)CC1 | . | ? | . | ? | i
Cc1onc(C(=O)NCc2ccc3[nH]c(-c4ccc(F)cc4)c(C)c3c2)c1CO | ? | ? | ? | ? | 0.6%
CCc1csc(CNc2cc(C3CC(O)C3)nc(N)n2)n1 (configuration not stated) | i | ? | -23.5% | ? | -7.3%[11.5 µM]
O=C(NC1CCN(c2cc(-c3ccc(F)cc3)[nH]n2)C1)c1cccc(F)c1 (configuration not stated) | i | 39.8µM* | -14.7% | ? | ?
N[C@H]1CCN2C(=O)c3cc(-c4ccccc4F)ccc3NC(=O)[C@H]12 | i | -17.3%[172 µM] | -2.9%[70.6 µM] | -28.2%[138 µM] | -10.4%[88.5 µM]
CCS[C@H]1CCN2C(=O)c3cc(-c4ccccc4F)ccc3NC(=O)[C@H]12 | i | 89.1µM* | 3.0%[70.6 µM] | ? | 0.5%[88.5 µM]
CC(C(=O)NCc1ccccc1)C1CCOCC1 (configuration not stated) | i | 13.0% | 2.4% | i | i
COc1ccc(-c2c(C(=O)NCCc3ccccc3F)nc3sccn23)cc1 | . | ? | . | ? | i
COc1ccc(F)cc1-c1ccc(CN2CCC(N[S+](=O)([O-])c3ccc(C)cc3)C2)cc1 (configuration not stated) | . | 31.6µM* | . | 28.2µM* | .
O=C(NC1CCCN(c2cc(-c3ccc(F)cc3)[nH]n2)C1)c1cc(F)ccc1F (configuration not stated) | i | 44.7µM* | -21.5% | ? | -24.7%
CC(C)C[C@@H]1N[C@H](C(=O)NCC2CC2)Cc2c[nH]c3cccc1c23 | i | 35.5µM* | -23.3%[70.6 µM] | ? | -20.5%[88.5 µM]
C[S+](=O)([O-])c1ccc(-c2cc(C(=O)NC3CCCC3)nn3cccc23)cc1 | . | ? | . | ? | i
Cc1nc(C2CC(O)C2)cc(N(C)Cc2cnc3ccccc3c2)n1 (configuration not stated) | i | -27.3% | -1.6% | ? | 4.4%
CN1CCN(c2ccc(-c3noc([C@@H]4CCCN4Cc4ccccc4)n3)cn2)CC1 | i | 70.8µM* | 1.6%[70.6 µM] | 100µM* | -3.5%[88.5 µM]
SMILES | FLuc inh | HEK cytotox | NPR1 antag | 3T3 cytotox | GPT2 inhibitor
COc1ccc(CCC(=O)N2CCC3(CC2)CC(CC(=O)N2CCOCC2)CCO3)cc1 (configuration not stated) | . | i | . | -11.0% | i
O=C(CC(c1cccc([N+](=O)[O-])c1)c1c[nH]c2ccccc12)NCc1ccccc1 (configuration not stated) | i | ? | -13.7% | ? | ?
CCN1c2cc(C(=O)Nc3ccc(OC)c(OC)c3)ccc2C(=O)N2CCCCCC21 (configuration not stated) | i | 44.7µM* | -29.7% | ? | 0.9%
Clc1cnccc1CN1CCNc2cc(-c3ccccc3)ncc2C1 | 28.2µM* | ? | -16.1%[70.6 µM] | ? | 0.1%[88.5 µM]
CC(C)(C)NC(=O)N1CCCCCCNC(=O)[C@@H]2C[C@@H](c3nc(-c4cccnc4)no3)C[C@@H]21 | i | -8.1% | 4.0% | -22.6% | i
COc1ccc(CCC(=O)N2CCC3(CC2)CC(Cc2nc(-c4cccnc4)no2)CCO3)cc1 (configuration not stated) | i | ? | ? | ? | i
CN(c1ccccc1)c1cc(=O)c2ccnc(-c3ccnn3C)c2o1 | i | ? | 8.0%[70.6 µM] | 35.5µM* | i
COc1ccc(CN2C=C(C(=O)OCc3noc(C4CCCC4)n3)C(C)=NS2(=O)=O)cc1 | ? | ? | ? | ? | i
CCC(CC)NC(=O)CCC1CCN(C(=O)c2ccc(C)cc2)CC1 | 39.8µM* | -11.0% | -13.4% | -6.1% | i
COC(=O)[C@H](NC(=O)c1cc(-c2ccccc2)nc2ccccc12)c1ccccc1 | . | . | . | . | -1.8%
O=C(c1ccc(Cl)cc1)N1CC2(CCCN(Cc3ccc(Cl)cc3)C2)Cc2ccccc21 (configuration not stated) | . | ? | . | 31.6µM* | 5.0%
CCOCCNC(=O)c1cc(-c2ccccc2C(F)(F)F)nc2c1cnn2C | . | ? | . | -28.3% | .
COc1ccc(-c2cn3c(n2)CO[C@@H](CNCc2ccccc2OC)C3)cc1 | ? | ? | 2.6%[70.6 µM] | ? | -4.3%[88.5 µM]
CCN1C(=O)C2(CCN(S(=O)(=O)Cc3ccccc3)CC2)c2ccccc21 | i | -1.5% | -10.4% | -4.1% | -5.7%
CC(=O)Nc1cccc(C(=O)NC2CCCN(c3cc(-c4ccc(Cl)cc4)[nH]n3)C2)c1 (configuration not stated) | 31.6µM* | 44.7µM* | 4.7% | ? | i
Cc1ccccc1C(=O)NCCNC(=O)c1ccc(-c2cccc(C(F)(F)F)c2)cc1 | . | ? | . | -21.6% | .
